In PubChem BioAssay AID1159580 (chemical genetic matrix, 2015):
Hit rate of the full screen: of about 5,500 compounds, about 2,000 (36%) were called active. About 18% were inconclusive and are not listed. Rule as the data show it: active = normalized growth mostly below about 0.91 (no sharp cut-off); inconclusive = no clear call, values can overlap the other calls; inactive = mostly above about 0.92. The list shows a part of the results.

Experiment: chemical genetic growth profiling, strain panel (AID 1159580);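 also: tested at 20 µM; growth read once vehicle control cultures reached saturation at 30 °C; 1 = growth at the plate median or of vehicle wells; lower values mean less growth of the strain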
Settings: S. cerevisiae deletion strains, growth OD

Measured: normalized growth

CC(=O)N[C@@H](CC(=O)O)C(=O)O
inactive: locus YAL013W, strain DEP1, active compounds read low 1.01 | locus YAL021C, strain ccr4, active compounds read low 0.998 | locus YAL026C, strain drs2, active compounds read low 1.01 | locus YAL030W, strain snc1, active compounds read low 0.997 | locus YBL061C, strain skt5, active compounds read low 1.01 | locus YBR009C, strain hhf1, active compounds read low 1.01 | locus YBR021W, strain FUR4, active compounds read low 1.02 | locus YBR023C, strain chs3, active compounds read low 1 | locus YBR171W, strain sec66, active compounds read low 1 | locus YBR229C, strain ROT2, active compounds read low 1.01 | locus YBR231C, strain swc5, active compounds read low 0.982 | locus YBR279W, strain paf1, active compounds read low 1 | locus YCL011C, strain gbp2, active compounds read low 1.01 | locus YCL016C, strain dcc1, active compounds read low 1 | locus YCL029C, strain bik1, active compounds read low 1.03 | locus YCL069W, strain vba3, active compounds read low 1.01 | locus YCR088W, strain abp1, active compounds read low 1 | locus YDL005C, strain med2, active compounds read low 0.997 | locus YDL035C, strain GPR1, active compounds read low 1 | locus YDL040C, strain nat1, active compounds read low 1.01 | locus YDL074C, strain BRE1, active compounds read low 1.01 | locus YDL101C, strain DUN1, active compounds read low 1.01 | locus YDL134C, strain PPH21, active compounds read low 1.01 | locus YDL185W, strain tfp1, active compounds read low 1.02 | locus YDL192W, strain arf1, active compounds read low 1.02 | locus YDR001C, strain nth1, active compounds read low 1.01 | locus YDR069C, strain doa4, active compounds read low 1.03 | locus YDR101C, strain arx1, active compounds read low 1.02 | locus YDR137W, strain rgp1, active compounds read low 0.997 | locus YDR150W, strain NUM1, active compounds read low 1.01 | locus YDR159W, strain sac3, active compounds read low 0.969 | locus YDR162C, strain NBP2, active compounds read low 1.01 | locus YDR195W, strain ref2 0.972 | locus YDR297W, strain sur2, active compounds read low 1.02 | locus YDR318W, strain mcm21, active compounds read low 1.01 | locus YDR334W, strain swr1, active compounds read low 1.01 | locus YDR335W, strain msn5, active compounds read low 1.01 | locus YDR388W, active compounds read low 1.01 | locus YDR392W, strain spt3, active compounds read low 0.932 | locus YDR502C, strain sam2, active compounds read low 1.02 | locus YEL003W, strain gim4, active compounds read low 1.01 | locus YEL037C, strain rad23, active compounds read low 1.01 | locus YEL061C, strain CIN8 (second series), active compounds read low 1.01 | locus YEL061C, strain CIN8, active compounds read low 1.01 | locus YER015W, strain faa2, active compounds read low 1.01 | locus YER016W, strain bim1, active compounds read low 1 | locus YER110C, active compounds read low 1.02 | locus YER111C, strain swi4, active compounds read low 1.01 | locus YER155C, strain BEM2 (second series), active compounds read low 0.999 | locus YER155C, strain BEM2, active compounds read low 1.01 | locus YER167W, strain BCK2, active compounds read low 1.01 | locus YFR010W, strain ubp6, active compounds read low 1 | locus YGL078C, strain dbp3, active compounds read low 1.01 | locus YGL086W, strain mad1, active compounds read low 1.01 | locus YGL167C, strain pmr1, active compounds read low 1 | locus YGL173C, strain kem1, active compounds read low 1.02 | locus YGL227W, strain vid30, active compounds read low 1.01 | locus YGL240W, strain doc1, active compounds read low 0.984 | locus YGL248W, strain PDE1, active compounds read low 1 | locus YGL253W, strain hxk2, active compounds read low 1.01 | locus YGR078C, strain PAC10, active compounds read low 1.01 | locus YGR135W, strain pre9, active compounds read low 1.01 | locus YGR229C, strain SMI1, active compounds read low 1.01 | locus YGR252W, strain gcn5, active compounds read low 0.959 | locus YHR013C, strain ard1, active compounds read low 1.01 | locus YHR027C, strain rpn1, active compounds read low 0.993 | locus YHR030C, strain SLT2, active compounds read low 1.01 | locus YHR079C, strain IRE1 (second series), active compounds read low 1.01 | locus YHR094C, strain hxt1, active compounds read low 1.01 | locus YHR129C, strain ARP1, active compounds read low 0.997 | locus YHR142W, strain chs7, active compounds read low 1.01 | locus YHR200W, strain rpn10, active compounds read low 1.02 | locus YIL066C, strain RNR3, active compounds read low 1.02 | locus YIL073C, strain SPO22, active compounds read low 1.02 | locus YIL125W, strain kgd1, active compounds read low 1.01 | locus YIR030C, strain dcg1, active compounds read low 1.03 | locus YJL092W, strain hpr5, active compounds read low 1.01 | locus YJL095W, strain BCK1 (second series), active compounds read low 0.999 | locus YJL095W, strain BCK1, active compounds read low 1.02 | locus YJL115W, strain asf1, active compounds read low 1 | locus YJL129C, strain trk1, active compounds read low 1 | locus YJL134W, strain LCB3, active compounds read low 1.01 | locus YJL154C, strain vps35, active compounds read low 1.01 | locus YJL164C, strain tpk1, active compounds read low 1 | locus YJL166W, strain qcr8, active compounds read low 1.01 | locus YJL168C, strain set2, active compounds read low 1.01 | locus YJL187C, strain SWE1 (second series), active compounds read low 1.01 | locus YJL187C, strain SWE1, active compounds read low 1.03
